Screens as filed in PubChem BioAssay.
Nrf2 activator – qHTS of Nrf2 Activators; AREc32 ARE-luciferase reporter (MCF7-derived line), luminescence, 24 h; hit rate 0.31% among 410,000; AID 624171, 2012; Potency, µM (doses to about 46.1 µM), for the others: at the highest dose activation, hits mostly activators; note: potency is the fitted concentration of half-maximal effect; % of control where 0% means no effect; nearly all actives have a fitted effect of over 65% in size
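Steps: seed AREc32_Fluc cells (1000/well, 5% FBS OPTI-MEM); incubate overnight at 37 deg C; add 23 nL compound; incubate 24 hr; add Steady-Glo; hold 30 min RT; read luminescence.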
miR-21 act – qHTS Assay for Modulators of miRNAs and/orActivators of miR-21 | HeLa miR-21 FLuc reporter, luciferase, 48 h | Potency, µM (top dose mostly 38.3 µM), for inactives: at the highest dose activity change, positive = activation, most hits filed as activators | 340,000 tested, under 10 active | AID 2288, 2010;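 note: % of control where 0% means no effect; miR-21 action dims this reporter so a rising signal means less miR-21 action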
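Compounds were titrated across several concentrations (up to approximately 40 uM) and incubated 48 hours with HeLa miR-21-FLuc reporter cells (miR-21 target sequence downstream of FLuc, endogenous miR-21). Readout was firefly luciferase luminescence after lytic detection reagent.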
Nrf2 block – Nrf2 qHTS screen for inhibitors. hit rate 2.1% among 360,000. Potency, µM (highest dose often 46 µM), inactives show at the highest dose activity change, negative = inhibition, most hits filed as inhibitors. A549 ARE-Fluc reporter, luciferase luminescence, 18-24 h. AID 504444, 2011; note: potency is the fitted concentration of half-maximal effect; % is set by controls: 0 for no effect and ±100 for the full control effect; nearly all actives have a fitted effect of over 60% in size
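A549 ARE_Fluc cells, 5000/well, 5% FBS OPTI-MEM; compounds in dose-response, 18-24 h at 37 °C/5% CO2; CellTiter-Fluor viability read (Ex 405/Em 525), then BugLite luciferase luminescence = Nrf2 activity.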
Glioma ERSR ind – qHTS for Inducers of the Endoplasmic Reticulum Stress Response (ERSR) in Human Glioma: qHTS; U87-MG GRP78 promoter luciferase reporter, 16 h; Potency, µM, for the others: at the top dose activation, actives largely listed as activators; hit rate 0.02% among 420,000; AID 602332, 2012; note: potency is the fitted concentration of half-maximal effect; series mostly up to about 76 µM; % of control where 0% means no effect; nearly all actives have a fitted effect of over 35% in size
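ERSR induction read as luciferase luminescence (Bright-Glo, 10 min at room temperature) in stably transfected human U87-MG glioma cells exposed to compounds for 16 h, using GRP78 as sensor.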
Mito fusion yeast – qHTS Assay for Small Molecule Inhibitors of Mitochondrial Division or Activators of Mitochondrial Fusion. S. cerevisiae fusion-defective mutant growth rescue, CellTiterGlo 48 h. hit rate 0.23% among 320,000. Potency, µM (series often up to 46.1 µM), without a hit: at the highest dose growth rescue (activation), actives largely listed as activators; note: potency is the fitted concentration of half-maximal effect; % of control where 0% means no effect; nearly all actives have a fitted effect of over 45% in size
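Luminescent cell viability in 1536-well qHTS format served as the measure of rescued growth in ts fusion-mutant S. cerevisiae cultured on non-fermentable YPEG for 48 hours at 37C.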
A549 viability – Nrf2 qHTS screen for inhibitors: counterscreen for cytotoxicity; A549 ARE-Fluc cells, CellTiter-Fluor viability, 18-24 h; Potency, µM (doses to about 46 µM), inactives show at the highest dose activity change, negative = cytotoxicity, usual class: inhibitors; hit rate 0.16% among 390,000; note: potency is the fitted concentration of half-maximal effect; % is set by controls: 0 for no effect and ±100 for the full control effect
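A549 ARE-Fluc cells in 5% FBS OPTI-MEM, 5000 cells/well, rested 2 h then exposed to compounds in concentration-response for 18-24 h at 37 °C. Viability by CellTiter-Fluor fluorescence (Ex 405/Em 525) after 30 min; luciferase luminescence (BugLite, 15 min, RT) read afterwards.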
Numbers without * were called inactive; ? = inconclusive; · = no result given. A selection: hits, their analogues and other compounds. The true share with any hit is near 2.3%. Calls come from the whole dose curve; as a rule, active = well fitted curve in the direction sought with a large enough effect; inconclusive = small, poorly fitted or top-dose-only effect, or another doubt; inactive = no such curve, though single readings can be large; an effect the other way counts as inactive or inconclusive.

SMILES	Nrf2 activator	miR-21 act	Nrf2 block	Glioma ERSR ind	Mito fusion yeast	A549 viability
O=C(N/N=C/C(Br)=C/c1ccccc1)c1ccc([N+](=O)[O-])cc1	8.9µM*	-2%	1%	-3%	-24%	-2%
O=C(CCc1nc2ccccc2c(=O)[nH]1)OCc1nnc(-c2ccccc2)o1	3%	-10%	·	-1%	-1%	5%
CC12CC(c3ccccc3O1)N(C(=O)c1ccco1)C(=S)N2c1ccc(F)cc1 (stereo not drawn)	0%	28%	16µM*	-8%	-6%	?
CCN(C(=O)COC(=O)CN(C)S(=O)(=O)c1ccc(NC(C)=O)cc1)C1CCS(=O)(=O)C1 (stereo not drawn)	0%	0%	-3%	0%	-2%	-9%
CCOC(=O)N1CCc2c(sc3c2c(=O)n(CCc2ccccc2)c(=O)n3CC(=O)Nc2cccc(C)c2)C1	0%	1%	6%	-1%	·	4%
CCN(CC)CCNC(=O)c1ccc(NC(=O)c2ccc(Cl)c(S(=O)(=O)N3CCCCCC3)c2)cc1	2%	12%	?	-7%	-2%	?
O=C(CSc1nnc2[nH]c(=O)cc(-c3ccccc3)n12)Nc1ccc(F)cc1F	9%	-2%	·	0%	·	3%
Cc1ccc(NC(=O)COc2ncnc3ccccc23)cc1S(=O)(=O)N1CCOCC1	2%	2%	4%	-3%	0%	-1%
Cc1ccc(NC(=O)CCSc2nc(-c3ccco3)cc(C(F)(F)F)n2)cc1F	-1%	-5%	10µM*	-4%	·	-3%
Cc1cc(Br)c2c(c1)/C(=C/C(=O)c1cccs1)C(=O)N2	23%	4%	-7%	?	0%	1%
Cc1ccc(OCCCC(=O)NCc2ccco2)c(C)c1	·	-2%	·	·	-1%	·
COc1ccc(CCNC(=O)CCc2cn(Cc3ccc(C)cc3)c3ccccc23)cc1OC	4%	13%	-14%	-2%	·	-1%
CCCc1c(O)c2ccccc2[nH]c1=O	-1%	-3%	-1%	-5%	8%	-7%
CCCNC(=O)c1ccc2c(c1)C1C3CCC(C3)C1C(c1ccccc1)N2 (stereo not drawn)	0%	17%	21µM*	-5%	11%	?
Cc1cccc(-c2nc(CSCC(=O)N3CCN(Cc4ccc5c(c4)OCO5)CC3)c(C)o2)c1	0%	21%	21µM*	-5%	22%	2%
CCOc1ccccc1C1N=C(c2ccc(OC)cc2)CC(c2ccccc2O)N1 (stereo not drawn)	16µM*	0%	?	?	-2%	-10%
O=c1c(Cl)c(N2CCCCC2)cnn1-c1nc2ccccc2[nH]1	-2%	19%	16µM*	-11%	-6%	-1%
Cc1ccc(NC(=O)Cn2cc(C(F)(F)F)cc(Cl)c2=O)cc1S(=O)(=O)N1CCCCC1	0%	·	23µM*	-2%	-8%	-13%
C=CCC[C@H](Cc1ccc(F)cc1)C(=O)OC[C@@H](NC(=O)[C@@H](CC=C)CC(=O)N[C@@H](CO)Cc1ccccc1)C(C)(C)C	-4%	·	?	-3%	·	?
Cc1cccc2c1-c1sc(C(=O)NCCc3ccc(Cl)cc3)cc1CO2	3%	8%	23µM*	-5%	·	-12%
CC1(C)CC(=O)C2=C(C1)Oc1nc3ccccc3cc1C2C(C#N)C#N (stereo not drawn)	7.1µM*	0%	?	-14%	-14%	?
OC(c1ccc(F)c(F)c1)c1ncc(-c2ccccc2F)[nH]1 (stereo not drawn)	1%	·	·	4%	·	·
Cc1ccc(NS(=O)(=O)c2ccc(Cl)c(C(=O)Nc3ccccc3-c3nc4ccccc4[nH]3)c2)cc1C	2%	19%	23µM*	5%	?	-27%
CCOc1ccccc1N(C)C(=O)Cn1nc(Cc2cccnc2)c2ccccc2c1=O	0%	5%	-14%	-4%	·	0%
